63 compounds from PubChem BioAssay AID504832 (National Center for Advancing Translational Sciences (NCATS), 2011) can be followed below.

Each structure is given as a SMILES string. The campaign covered roughly 310,000 compounds. About 18,000 (5.8%) were called active. Inconclusive results (about 22%) are left out. Calls follow the shape of the dose curve; as a rule, active = well fitted inhibition curve with a large enough effect; inconclusive = small, poorly fitted or top-dose-only effect, or another doubt; inactive = no such curve, though single readings can be large or run the other way. What follows is part of a selection rich in actives, with near analogues and random picks from the rest.
% is scaled to controls: 0 for no effect and ±100 for the full control effect; potency is read from the fitted curve at half-maximal effect.

The nature of this assay: Primary qHTS for delayed death inhibitors of the malarial parasite plastid, 48 hour incubation. As to conditions: P. falciparum luciferase growth in erythrocytes; series mostly up to 28.7 µM; activity change, negative = inhibition: at the top concentration. The procedure, abridged: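 Read-out is firefly luciferase luminescence from an integrated reporter in P. falciparum, so falling signal marks reduced parasite growth. Infected erythrocytes were at 2% hematocrit and 0.1% parasitemia (final) in Albumax-supplemented RPMI 1640.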
A general note: In qHTS, concentration-response curves come from the screen itself.
Consider `COc1cccc(CNS(=O)(=O)c2ccc3c(c2)CC(C)N3C(=O)C2CCC2)c1` (stereo not drawn), for which the “activity change, negative = inhibition” value is -10.2% (inactive). On to `O=S(=O)(c1cccc(-c2nnc(SC(F)F)n2-c2ccccc2)c1)N1CCCCC1`, for which the Potency is 11.7 µM (active).

Take `N#CC1(NC(=O)COC(=O)CSc2ccc(F)cc2)CCCCC1`: the “activity change, negative = inhibition” value is 1.97% (inactive). On to `CC(=O)NC(CC(=O)Nc1cccc(S(=O)(=O)N2CCCC2)c1)c1ccccc1` (stereo not drawn), for which the “activity change, negative = inhibition” value is -5.84% (inactive). Same read-out and setting: the figure for `Cc1ccnc(NS(=O)(=O)c2ccc(NC(=O)c3oc4ccccc4c3C)cc2)n1` is 5.56% (inactive). Regarding `COc1ccc(N(Cc2cc3cc(OC)ccc3[nH]c2=O)S(C)(=O)=O)cc1`, the “activity change, negative = inhibition” value was 18.3% (inactive). With `CCN1C(=O)C(=O)N(CC(=O)Nc2cc(C)ccc2C)C1=O`, the “activity change, negative = inhibition” value is -13.3% (inactive).

Turning to `CCOC(=O)C1=C(N)N(c2ccc(C)cc2)C2=C(C(=O)CCC2)C1c1cccs1` (stereo not drawn), the Potency was 9.28 µM (active).

`CN(CC(=O)O)S(=O)(=O)c1ccc2oc3ccccc3c2c1`: the “activity change, negative = inhibition” value was 1.99% (inactive). Take `CC(C)COC(=O)n1c(=O)oc2ccc(S(=O)(=O)N3CCCCC3)cc21`: the Potency was 10.4 µM (active). In the case of `C=C1c2c(Cl)ccc(O)c2C(O)=C2C(=O)[C@]3(O)C(O)=C(C(N)=O)C(=O)[C@@H](N(C)C)[C@@H]3[C@@H](O)C12` (stereo partly drawn), the Potency is 2.33 µM (active). On to `COc1ccc2[nH]c3c(=O)n(Cc4ccco4)cnc3c2c1`, for which the “activity change, negative = inhibition” value was 34.4% (inactive). With `NNC(=O)c1nnn(-c2nonc2N)c1CN1CCCC1`, the “activity change, negative = inhibition” value was -0.213% (inactive). On to `O=C(CCCCO)c1ccc(O)c(Cl)c1`, for which the “activity change, negative = inhibition” value is -10.3% (inactive). For the compound `CCOc1ccc2nc(N(CCCN(C)C)C(=O)c3ccc(C(=O)c4ccccc4)cc3)sc2c1`, the Potency is 10.4 µM (active). As to `O=C(c1cccs1)N(Cc1cc2ccccc2[nH]c1=O)CC1CCCO1` (stereo not drawn), the “activity change, negative = inhibition” value is -2.84% (inactive).

For `Cc1ccc(OCC(=O)Nc2ccc3oc(=O)ccc3c2)cc1C`, the “activity change, negative = inhibition” value is 16.6% (inactive). `Cc1ccc(S(=O)(=O)N(Cc2cc3ccccc3[nH]c2=O)CC2CCCO2)cc1` (stereo not drawn): the “activity change, negative = inhibition” value is 4.58% (inactive). Regarding `CCc1c(C)nc(N)n2c(SCC(=O)NC3CCCCC3)nnc12`, the “activity change, negative = inhibition” value is -18.9% (inactive). `COc1cccc(CN(C)CC2CCCN(CCc3ccc(Cl)cc3)C2)c1OC` (stereo not drawn): the Potency was 5.86 µM (active).

Take `Cc1ccc(-c2nc(CS(=O)(=O)CC(=O)NCc3ccc4c(c3)OCO4)c(C)o2)cc1`: the “activity change, negative = inhibition” value is 2.89% (inactive). Turning to `S=C(NCc1ccc(Cl)cc1)NC12CC3CC(CC(C3)C1)C2`, the Potency was 11.7 µM (active). With `COc1ccc2[nH]c(=O)c(CN(CC3CCCO3)C(=O)Nc3ccccc3)cc2c1` (stereo not drawn), the “activity change, negative = inhibition” value is 37% (inactive). For the compound `O=c1oc2ccccc2c(NC2CCCCC2)c1NS(=O)(=O)c1ccc(Cl)cc1`, the “activity change, negative = inhibition” value is 16.6% (inactive). In the case of `CC[C@]1(O)C[C@@H]2CN(CCc3c([nH]c4ccccc34)[C@@](C(=O)OC)(c3cc4c(cc3OC)N(C)[C@H]3[C@@](O)(C(=O)OC)[C@H](OC(C)=O)[C@]5(CC)C=CCN6CC[C@]43[C@@H]65)C2)C1`, the Potency was 0.208 µM (active).

With `CCOC(=O)N/N=C/c1cccnc1`, the “activity change, negative = inhibition” value was 8.05% (inactive). The same measure, in the same setting: under `CN1CCN(c2ccc(NC(=O)c3ccccc3)cc2)CC1` stands -20.4% [at 0.00184 µM] (inactive); under `COc1ccccc1NC(=O)N1CCCC1C(=O)NCc1cccs1` (stereo not drawn), -11% (inactive); under `CC1C(=O)Nc2ccccc2N1C(=O)c1ccc(F)cc1F` (stereo not drawn), -6.46% (inactive).

For `NC(N)=N/N=C/c1ccc(OCc2ccc(Cl)cc2Cl)cc1`, the Potency was 9.28 µM (active).

Regarding `COc1cc(/C=C2\C(=N)N3N=C(CC(=O)N4CCOCC4)SC3=NC2=O)cc(OC)c1OC`, the “activity change, negative = inhibition” value was 29.4% (inactive).

For `CCC(=O)N(CCc1ccccc1)Cc1cc2cc(C)ccc2[nH]c1=O`, the “activity change, negative = inhibition” value is 83.4% (inactive). For the compound `Nc1ccc(C(=O)N2CCN(S(=O)(=O)c3ccc(Cl)cc3)CC2)cc1[N+](=O)[O-]`, the Potency was 13.1 µM (active).

For the compound `CCOc1ccc(N/C(N)=N/c2nc(C)c(C)c(=O)[nH]2)cc1`, the “activity change, negative = inhibition” value is -10.7% (inactive). Turning to `CCOc1ccc(C(CC(=O)O)NC(=O)Cc2ccccc2)cc1OC` (stereo not drawn), the “activity change, negative = inhibition” value was 15.7% (inactive). For the compound `CCCC(C(=O)OCCN(CC)CC)(c1ccccc1)c1ccccc1`, the Potency is 6.01 µM (active). For `CC(=O)NCC(=O)N1CCC(n2nccc2NC(=O)CCCc2ccccc2)CC1`, the “activity change, negative = inhibition” value is 9.78% (inactive). Take `COCCN(C(=O)CC1CCCCC1)c1c(N)n(CC(C)C)c(=O)[nH]c1=O`: the “activity change, negative = inhibition” value was -16.3% (inactive). Turning to `N=c1n(CCc2ccccc2)c2ccccc2n1Cc1ccccc1F`, the Potency was 9.28 µM (active). As for `Cc1cccc(C)c1NC(=O)CNC(=O)c1ccc2c(c1)OCCO2`, the “activity change, negative = inhibition” value was -8.84% (inactive). Take `Cc1ccc(Nc2nc(N)nc(CN3CCN(Cc4ccccc4)CC3)n2)cc1Cl`: the “activity change, negative = inhibition” value was 6.24% (inactive). As to `Cc1c(OC(C)C(=O)NCC2CCC(C(=O)O)CC2)ccc2c1oc(=O)c1ccccc12` (stereo not drawn), the “activity change, negative = inhibition” value was -28% (inactive). Consider `CC(=O)c1cccc(NC(=S)N2CCCC2)c1`, for which the “activity change, negative = inhibition” value is 11.9% (inactive). For `COc1cccc(S(=O)(=O)NCc2ccc(C(=O)NCc3ccccn3)cc2)c1`, the “activity change, negative = inhibition” value is -29.8% (inactive).

As to `COC(=O)/C=C/C(=O)NCc1ccco1`, the “activity change, negative = inhibition” value is -12.4% (inactive). For the compound `Cc1ccc(C(=O)N/C(=C\c2cn(S(=O)(=O)N(C)C)c3ccccc23)C(=O)N2CCCC2)cc1`, the Potency was 10.4 µM (active). `Cn1c(O)c(C=Nc2ccc3c(c2)CCC3)c(=O)n(C)c1=O`: the “activity change, negative = inhibition” value is 16.4% (inactive). In the case of `Cc1cccc(N=C2SC(C)CN2C(=O)CN2C(=O)NC3(CCCC3)C2=O)c1` (stereo not drawn), the “activity change, negative = inhibition” value was -26.9% (inactive). On to `Cc1sc2ncnc(N3CCC(C(=O)Nc4ccc(F)cc4Cl)CC3)c2c1C`, for which the Potency was 11.7 µM (active). Turning to `CC(C)(C)C(=O)CN1C2=NCCN2c2ccccc21`, the “activity change, negative = inhibition” value was 0.643% (inactive). For the compound `CCCCOC(=O)Nc1nnc(CC(=O)NCc2ccccc2)s1`, the “activity change, negative = inhibition” value is 1.81% (inactive). As for `CCOc1ccc2[nH]c(=O)c(CN(CCCO)C(C)=O)cc2c1`, the “activity change, negative = inhibition” value is 14.9% (inactive). For `COc1ccc(/C=C(\C#N)C(=O)OCC(=O)N(C)C2CCS(=O)(=O)C2)cc1` (stereo not drawn), the “activity change, negative = inhibition” value is 2.01% (inactive).

In the case of `CCOC(=O)c1nnn(-c2nonc2OC)c1-c1ccccc1`, the “activity change, negative = inhibition” value is 12.2% (inactive). Turning to `O=C(C1CC(=O)N(c2ccc(Br)cc2)C1)N1CCCC1` (stereo not drawn), the “activity change, negative = inhibition” value is 7.71% (inactive).

Turning to `CCn1ccnc1CN(C)C(=O)c1cc(COc2ccc(Cl)cc2OC)on1`, the “activity change, negative = inhibition” value is 8.14% (inactive). Regarding `O=C(N/N=C/c1cccnc1)c1ccc(NC(=O)c2ccc(F)cc2)cc1`, the “activity change, negative = inhibition” value is -9.95% (inactive). For `CC(=O)Nc1ccc(S(=O)(=O)Nc2cc(C)cn(Cc3ccc(C)cc3)c2=O)cc1`, the “activity change, negative = inhibition” value was 8.83% (inactive). For `Cc1ccc(OCc2nc3ccccc3n2C)cc1`, the “activity change, negative = inhibition” value is 130% (inactive). Same read-out and setting: under `O=C(CCNC(=O)c1ccccc1Cl)NCc1ccco1` stands -17.4% (inactive). As to `CC(C)c1ccc(S(=O)(=O)N2CCN(C(=O)c3ccc(N4CCCC4)c([N+](=O)[O-])c3)CC2)cc1`, the “activity change, negative = inhibition” value is -11.7% (inactive). For the compound `CC(=O)Oc1cccc(N2C(=O)CC(Nc3ccc(N4CCOCC4)cc3)C2=O)c1` (stereo not drawn), the “activity change, negative = inhibition” value is 16% (inactive).

Turning to `COc1ccc(COC(=O)NC(C(=O)O)c2ccccc2)cc1` (stereo not drawn), the “activity change, negative = inhibition” value was -25.7% (inactive).
